Pf Dd2 inh: Plasmodium falciparum Dd2 growth inhibition; 4.3% of 120,000 active; Potency, µM (doses to about 28.9 µM), actives largely listed as inhibitors; P. falciparum Dd2 growth, SYBR Green, 72 h; AID 1347417; active = well fitted inhibition curve with a large enough effect; note: nearly all actives have a fitted effect of over 65% in size
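Readout: SYBR Green fluorescence, 485 nm excitation, 535 nm emission, after ~16 h lysis at 37C. Before that, Dd2-infected red cells (2.5% hematocrit) grew 72 h with compound, 29 uM top final concentration.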
Of the large screens only hits and unclear results are named; the others gave an inactive call. The sample as a whole holds a higher share of hits than the screen did.

O=c1c2nc(-c3ccc(O)c(F)c3)ccc2ncn1-c1ccccc1	Pf Dd2 inh 12.6µM
CCN(CC)c1ccc(NC(=O)Cn2nc(C)n3cccc3c2=O)c(C)c1	none
CN(C)C[C@@H]1CN(C)C[C@H]1NS(=O)(=O)c1cc(F)cc(F)c1	Pf Dd2 inh 8.9µM
CC(C)n1cnc(S(=O)(=O)N2CCCC(C(=O)NCc3ccccc3Cl)C2)c1 (stereo not drawn)	none
COc1ccccc1Cn1cc(C(=O)c2ccc(Cl)cc2)c(=O)c2ccccc21	none
O=C(N1CCOCC1)C1(c2ccc(Cl)cc2)CCOCC1	none
O=C(NCc1ccnc2[nH]ccc12)C1CCCC1	none
CN1c2cc(C(=O)NCc3ccncc3)ccc2C(=O)N2CCCCC21 (stereo not drawn)	none
COC(=O)N(C)C1CCCc2ccccc21 (stereo not drawn)	none
COC[C@@H]1CN(C(=O)c2cccn2C)C[C@H]1c1ccncc1	none
CC(C)CCN1C[C@@H]2C(=O)N(CCc3ccccc3)C(=O)[C@@H]2C1	Pf Dd2 inh 8.9µM
CC(C(=O)NCc1ccccc1)n1ccc2cc(S(=O)(=O)N3CCCC3)ccc21 (stereo not drawn)	none
CCN1CCN(c2cc(C)c3cc(NC(=O)c4cccc(C(F)(F)F)c4)ccc3n2)CC1	Pf Dd2 inh 5.6µM
Cc1ccc(NC(=O)C(=O)NCC(c2cccnc2)N2CCN(Cc3ccccc3)CC2)cc1 (stereo not drawn)	none
Cc1ccc(Oc2ncccc2CNC(=O)C2CCc3ccccc32)cn1 (stereo not drawn)	none
COc1cccc2c1CCN=C2C[C@H]1CN(C(=O)C2CCC2)CC[C@H]1CC(=O)O	none
Cc1cc(N)c(-n2cc3c(c2-c2ccc(Br)cc2)c(=O)n(C)c(=O)n3C)cc1C	none
COc1ccccc1NC(=O)CN1C(=O)CSc2ccc(S(=O)(=O)N3CCCC3)cc21	none
COc1ccc2[nH]cc(CCNC(=O)CN3CCCc4nc(C5CC5)ncc4C3=O)c2c1	none
CC(=O)Nc1ccc(CN2CCC(N3CCCCCC3=O)CC2)cc1	none
CNC(=O)C1CCN(C(=O)C2CN(c3ccc(OC)cc3)C(=O)N2)C1 (stereo not drawn)	none
COc1cccc(NC(=O)c2ccc3c(c2)CCN3S(C)(=O)=O)c1	none
COc1ccc(NCc2cccn2-c2nnc(N3CCC(C)CC3)s2)c(OC)c1	Pf Dd2 inh 11µM
c1ccc(CN2CCNc3cc(-c4ccncc4)ncc3C2)cc1	none
COc1cccc(C(=O)Nc2nc3nc(-c4ccccc4)cc(=O)n3[nH]2)c1	none
COc1ccc2nc(C[C@@H]3C[C@@H](C(C)C)[C@H](CNC(=O)[C@@H]4CCCC[C@@H]4C(=O)O)C=C3C)[nH]c2c1	none
FC(F)(F)c1ccc(N2C3CCC2CN(Cc2ccc(-c4ccccc4)cc2)C3)cc1	none
COc1ccc(-c2ccc(NS(=O)(=O)c3cccc(C)c3)cc2)nn1	none
CCOC(=O)C1=C(CN(CC)Cc2ccccc2)NC(=O)NC1c1ccc(OC)cc1 (stereo not drawn)	none
COc1ccc(Cl)cc1S(=O)(=O)N1CCN(C(=O)c2cc(-c3ccc(Br)cc3)n[nH]2)CC1	Pf Dd2 inh 10µM
COc1cccc(C2CNC(=O)c3nc(Cn4nc(C)c(C)c4C)[nH]c3C2)c1 (stereo not drawn)	Pf Dd2 inh 10µM
Cc1nc2c(-c3ccccc3)c(C)[nH]n2c(=O)c1Cc1ccc(Br)cc1	Pf Dd2 inh 7.9µM
Cc1[nH]nc(-c2ccc(F)cc2)c1CC(=O)Nc1ccc2c(c1)C(=O)N1CCC[C@H]1C(=O)N2	none
COc1ccccc1N1CCN(C(=O)CCS(=O)(=O)c2cc(Br)cc3c2N(C(C)=O)CC3)CC1	none
CC1CCC(NC(=O)c2ccc3c(c2)N(Cc2ccccc2F)C(=O)c2ccccc2S3=O)CC1 (stereo not drawn)	Pf Dd2 inh 10µM
Cc1noc(-c2ccn3c(CNC(=O)c4ccc(F)cc4Cl)nnc3c2)n1	none
O=C(CCC1CCCC1)N1CCc2c([nH]c3ccccc23)C1c1ccc(F)cc1 (stereo not drawn)	Pf Dd2 inh 11.2µM
Cc1ccc(CN(Cc2ccco2)C(=O)c2oc3ccc(C)cc3c2C)cc1	none
COCCNc1ncc(-c2ccc(F)cc2)c2c1OCC2	none
CC(C)c1nc2c(c(-c3ccc(O)cc3)n1)CN(CC1CC1)CC2	none
Cc1ccc(CSc2nc3ccccc3c3nc(CCn4c(C)nc5ccccc54)nn23)cc1	none
COc1ccc(C(=O)NC2CCN(c3cc(C(F)(F)F)nc(C)n3)CC2)c(C)c1	none
COc1ccccc1Nc1ccnc(N2CC3CCC(C2)N3CC(F)(F)F)n1	none
O=C(c1cc(-c2ccccc2)n[nH]1)N1CCc2c(nc(-c3ccc(F)cc3)[nH]c2=O)C1	none
